From PubChem BioAssay (NCATS)
“And” between values parts separate entries of the source, which are not always exact repeats. Equal entries are not always repeated. Records with an inconclusive call do not appear. Where a call stands in place of a potency, no number is given. The source made the active and inactive calls. Unless noted, calls come from the whole dose curve.

Experiments:
[1] = molecular target: DNA dC->dU-editing enzyme APOBEC-3G (Homo sapiens) (UniProt Q9HC16); test: qHTS for inhibitors of Vif-A3G interactions: Validation (AID 588379; active = well fitted inhibition curve with a large enough effect)
DNA dC->dU-editing enzyme APOBEC-3G (Homo sapiens), sequence (Q9HC16 whole entry, looked up): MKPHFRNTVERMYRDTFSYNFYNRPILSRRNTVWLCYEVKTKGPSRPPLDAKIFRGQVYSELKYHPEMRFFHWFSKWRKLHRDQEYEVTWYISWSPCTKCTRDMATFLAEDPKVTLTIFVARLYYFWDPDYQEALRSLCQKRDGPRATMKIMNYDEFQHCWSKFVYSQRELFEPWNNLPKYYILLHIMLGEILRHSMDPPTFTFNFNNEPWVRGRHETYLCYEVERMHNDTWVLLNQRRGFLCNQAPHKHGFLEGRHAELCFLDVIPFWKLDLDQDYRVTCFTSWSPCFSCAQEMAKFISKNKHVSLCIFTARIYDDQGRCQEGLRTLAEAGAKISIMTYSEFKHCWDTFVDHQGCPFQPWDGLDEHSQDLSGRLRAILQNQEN
Summary of the method: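 Yellow fluorescence (Ex 488, Em 500-530) of Vif-coexpressing HeLa A3G-eYFP cells, scanned by Acumen cytometer, reports blocked A3G degradation. Cells plated at 700/well overnight at 37 deg C before compound addition, then a further overnight compound incubation at 37 deg C.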

[2] = molecular target: Ubiquitin carboxyl-terminal hydrolase 1 (Homo sapiens) (UniProt O94782); test: Inhibitors of USP1/UAF1: Pilot qHTS (AID 504865; active = well fitted inhibition curve with a large enough effect;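 note: rhodamine fluorescence freed from ubiquitin-rhodamine substrate followed over time; top concentration of the series differs between compounds; nearly all actives have a fitted effect of over 35% in size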)
Ubiquitin carboxyl-terminal hydrolase 1 (Homo sapiens), sequence (O94782 whole entry, looked up): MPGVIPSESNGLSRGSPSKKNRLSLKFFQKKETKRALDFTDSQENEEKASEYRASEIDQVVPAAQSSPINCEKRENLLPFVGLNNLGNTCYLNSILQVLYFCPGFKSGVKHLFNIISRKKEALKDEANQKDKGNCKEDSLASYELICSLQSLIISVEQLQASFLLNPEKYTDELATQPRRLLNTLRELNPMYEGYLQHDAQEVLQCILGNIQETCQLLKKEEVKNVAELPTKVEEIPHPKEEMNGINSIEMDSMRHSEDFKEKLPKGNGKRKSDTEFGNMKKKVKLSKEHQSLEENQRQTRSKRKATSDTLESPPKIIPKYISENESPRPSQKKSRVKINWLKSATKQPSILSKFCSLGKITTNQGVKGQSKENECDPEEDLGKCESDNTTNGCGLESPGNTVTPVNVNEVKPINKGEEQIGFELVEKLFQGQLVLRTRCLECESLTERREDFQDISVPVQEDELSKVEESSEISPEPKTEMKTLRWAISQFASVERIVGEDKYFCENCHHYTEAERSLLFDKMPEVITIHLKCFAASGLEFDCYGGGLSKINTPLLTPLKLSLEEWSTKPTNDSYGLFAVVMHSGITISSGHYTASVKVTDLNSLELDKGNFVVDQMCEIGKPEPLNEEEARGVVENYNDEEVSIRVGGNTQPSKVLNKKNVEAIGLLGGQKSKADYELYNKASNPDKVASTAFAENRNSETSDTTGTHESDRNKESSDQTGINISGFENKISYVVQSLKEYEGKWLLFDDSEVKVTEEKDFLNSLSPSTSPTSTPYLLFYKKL
Summary of the method: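 USP1/UAF1 complex at 1 nM preincubated 15 min at room temperature with compound, then Ub-Rho substrate added at 150 nM final. Fluorescence (480/540 nm) read kinetically in 50 mM HEPES pH 7.8, 0.5 mM EDTA, 1 mM TCEP, 0.1 mg/ml BSA, 0.01% Tween-20.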

[3] = molecular target: Estrogen receptor (Homo sapiens) (UniProt P03372); test: qHTS assay for small molecule antagonists of estrogen receptor alpha signaling (AID 588513; active = well fitted curve in the direction sought with a large enough effect in the signal ratio, with a control signal flat, not every such curve was filed as active; the % refers to the signal ratio)
Estrogen receptor (Homo sapiens), sequence (P03372 whole entry, looked up): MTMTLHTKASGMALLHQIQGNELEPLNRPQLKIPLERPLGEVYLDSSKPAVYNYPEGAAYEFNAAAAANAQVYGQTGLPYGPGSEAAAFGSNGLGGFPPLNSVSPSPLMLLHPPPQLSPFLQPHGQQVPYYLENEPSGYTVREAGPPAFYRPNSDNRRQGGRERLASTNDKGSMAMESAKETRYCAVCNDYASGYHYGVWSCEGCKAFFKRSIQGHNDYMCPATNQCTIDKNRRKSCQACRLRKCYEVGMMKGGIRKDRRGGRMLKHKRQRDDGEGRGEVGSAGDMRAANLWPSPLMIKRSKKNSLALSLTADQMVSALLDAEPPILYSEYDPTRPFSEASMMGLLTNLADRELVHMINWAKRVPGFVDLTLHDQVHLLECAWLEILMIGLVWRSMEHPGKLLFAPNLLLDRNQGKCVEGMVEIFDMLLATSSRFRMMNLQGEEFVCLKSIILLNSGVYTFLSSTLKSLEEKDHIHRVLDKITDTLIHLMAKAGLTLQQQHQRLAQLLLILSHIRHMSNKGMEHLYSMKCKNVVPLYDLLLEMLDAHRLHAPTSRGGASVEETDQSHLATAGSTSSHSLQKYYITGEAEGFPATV
Summary of the method: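 ER-alpha-UAS-bla GripTite HEK 293 cells in 2% charcoal/dextran-treated FBS medium; compounds titrated (1:2, duplicate), then stimulated with 0.5 nM 17-beta-estradiol for 18 h at 37C. CCF4 beta-lactamase fluorescence; Hill-fit IC50 and efficacy.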

[4] = molecular target: Androgen receptor (Homo sapiens) (UniProt P10275); test: qHTS assay for small molecule agonists of androgen receptor signaling (AID 588515; active = well fitted curve in the direction sought with a large enough effect in the signal ratio, with a control signal flat; the % refers to the signal ratio); settings: AR-UAS-bla HEK293, beta-lactamase ratio, agonist 16 h; stronger effect = higher value
Androgen receptor (Homo sapiens), sequence (P10275 whole entry, looked up): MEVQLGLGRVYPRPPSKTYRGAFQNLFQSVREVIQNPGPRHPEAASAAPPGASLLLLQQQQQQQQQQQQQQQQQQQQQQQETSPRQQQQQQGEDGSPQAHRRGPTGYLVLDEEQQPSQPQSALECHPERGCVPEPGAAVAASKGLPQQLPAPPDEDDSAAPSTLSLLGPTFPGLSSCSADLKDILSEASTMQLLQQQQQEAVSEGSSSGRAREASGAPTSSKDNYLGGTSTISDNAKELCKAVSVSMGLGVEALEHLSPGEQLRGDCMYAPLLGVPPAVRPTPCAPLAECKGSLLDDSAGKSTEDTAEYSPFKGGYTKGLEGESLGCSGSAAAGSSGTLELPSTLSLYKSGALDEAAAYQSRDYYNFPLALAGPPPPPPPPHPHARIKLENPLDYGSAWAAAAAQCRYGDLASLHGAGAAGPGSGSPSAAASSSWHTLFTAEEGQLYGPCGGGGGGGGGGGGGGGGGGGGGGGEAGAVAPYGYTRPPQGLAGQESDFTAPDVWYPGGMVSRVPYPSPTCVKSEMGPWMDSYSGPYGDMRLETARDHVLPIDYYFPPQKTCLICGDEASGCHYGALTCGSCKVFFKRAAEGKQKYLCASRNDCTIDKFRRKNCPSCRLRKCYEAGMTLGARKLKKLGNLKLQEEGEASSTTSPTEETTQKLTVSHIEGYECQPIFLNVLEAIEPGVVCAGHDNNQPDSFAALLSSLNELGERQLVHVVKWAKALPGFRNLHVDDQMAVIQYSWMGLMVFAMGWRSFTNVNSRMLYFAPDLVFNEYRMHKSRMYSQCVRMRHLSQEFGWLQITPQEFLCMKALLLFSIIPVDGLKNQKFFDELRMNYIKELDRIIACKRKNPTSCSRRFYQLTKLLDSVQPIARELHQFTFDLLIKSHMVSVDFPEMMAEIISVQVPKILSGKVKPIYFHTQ
Summary of the method: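 Stimulation of an AR-responsive β-lactamase reporter in GripTite HEK293 cells was measured after 16 h compound exposure at 37 °C, via CCF4 fluorescence after 2 h RT. EC50 from Hill fits, normalized to R1881 at 30 nM.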

[5] = molecular target: Androgen receptor (Homo sapiens) (UniProt P10275); test: qHTS assay for small molecule antagonists of androgen receptor signaling (AID 588516; active = well fitted curve in the direction sought with a large enough effect in the signal ratio, with a control signal flat, not every such curve was filed as active; the % refers to the signal ratio)
Summary of the method: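 AR-UAS-bla GripTite HEK 293 cells (2000/well) treated with compound titrations plus 10 nM R1881 for 16 h at 37C. Beta-lactamase read by CCF4 FRET (460/530 nm); IC50 from Hill fits, normalized to R1881 and DMSO control wells.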

[6] = molecular target: Bile acid receptor (Homo sapiens) (UniProt Q96RI1); test: qHTS assay for small molecule antagonists of farnesoid X receptor signaling (AID 588526)
Summary of the method: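 Concentration-response titrations were fitted to the Hill equation for half-maximal inhibition and maximal response, with data normalised to 50 uM chenodeoxycholic acid and DMSO control wells. Cells: FXR-UAS-bla HEK293T, dialyzed FBS.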

[7] = qHTS assay for small molecule antagonists of peroxisome proliferator-activated receptor delta signaling (AID 588535; active = well fitted inhibition curve with a large enough effect in the signal ratio, with a control signal flat, not every such curve was filed as active; the % refers to the signal ratio;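 for max response: cells co-treated with a PPAR-delta agonist as stimulator during compound exposure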); settings: HEK293T PPARd-UAS-bla, beta-lactamase FRET ratio, 18 h; 460 nm channel
Summary of the method: (§1)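 Compounds tested in titration on PPAR-delta-UAS-bla HEK293T cells grown in charcoal/dextran-stripped serum (2%); beta-lactamase activity read via CCF4 emission at 460 and 530 nm.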

[8] = molecular target: Peroxisome proliferator-activated receptor delta (Homo sapiens) (UniProt Q03181); test: as above
Peroxisome proliferator-activated receptor delta (Homo sapiens), sequence (Q03181 whole entry, looked up): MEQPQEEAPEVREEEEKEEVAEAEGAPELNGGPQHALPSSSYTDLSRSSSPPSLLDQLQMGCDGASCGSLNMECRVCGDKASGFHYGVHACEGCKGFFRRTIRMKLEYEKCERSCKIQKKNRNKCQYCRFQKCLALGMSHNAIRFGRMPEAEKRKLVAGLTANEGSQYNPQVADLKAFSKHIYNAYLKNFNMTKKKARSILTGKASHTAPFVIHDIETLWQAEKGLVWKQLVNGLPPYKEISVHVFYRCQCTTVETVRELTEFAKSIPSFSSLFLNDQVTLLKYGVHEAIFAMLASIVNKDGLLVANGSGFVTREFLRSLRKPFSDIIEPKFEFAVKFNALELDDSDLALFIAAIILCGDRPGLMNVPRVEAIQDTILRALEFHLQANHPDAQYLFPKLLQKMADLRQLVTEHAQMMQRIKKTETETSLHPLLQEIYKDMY
Summary of the method: as §1

[9] = molecular target: Peroxisome proliferator-activated receptor gamma (Homo sapiens) (UniProt P37231); test: qHTS assay for small molecule agonists of peroxisome proliferator-activated receptor gamma signaling (AID 588536; active = well fitted curve in the direction sought with a large enough effect in the signal ratio, with a control signal flat, not every such curve was filed as active; the % refers to the signal ratio)
Peroxisome proliferator-activated receptor gamma (Homo sapiens), sequence (P37231 whole entry, looked up): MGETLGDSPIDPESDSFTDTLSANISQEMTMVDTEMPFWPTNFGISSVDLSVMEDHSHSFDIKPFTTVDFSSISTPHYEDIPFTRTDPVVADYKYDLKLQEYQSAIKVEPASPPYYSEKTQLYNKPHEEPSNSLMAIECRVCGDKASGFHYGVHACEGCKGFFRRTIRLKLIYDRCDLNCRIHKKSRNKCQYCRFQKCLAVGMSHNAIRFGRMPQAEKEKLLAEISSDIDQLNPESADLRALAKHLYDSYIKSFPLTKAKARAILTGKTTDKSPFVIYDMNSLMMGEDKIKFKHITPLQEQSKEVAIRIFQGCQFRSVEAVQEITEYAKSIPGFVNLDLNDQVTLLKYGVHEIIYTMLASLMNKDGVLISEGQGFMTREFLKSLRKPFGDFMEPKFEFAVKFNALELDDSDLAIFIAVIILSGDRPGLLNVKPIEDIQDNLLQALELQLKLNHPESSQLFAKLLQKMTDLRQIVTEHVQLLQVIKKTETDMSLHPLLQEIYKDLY
Summary of the method: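 Compound treatment: 16 h, 37 C, HEK293 GeneBLAzer cells. Detection: CCF4, 2 h RT. Values: Hill-fit EC50, efficacy as % of 2 uM rosiglitazone.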

[10] = molecular target: Peroxisome proliferator-activated receptor gamma (Homo sapiens) (UniProt P37231); test: qHTS assay for small molecule antagonists of peroxisome proliferator-activated receptor gamma signaling (AID 588537; active = well fitted inhibition curve with a large enough effect in the signal ratio, with a control signal flat, not every such curve was filed as active; the % refers to the signal ratio;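 note: reporter cells co-stimulated with 50 nM rosiglitazone agonist during compound treatment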)
Summary of the method: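 HEK293 cells, PPAR-gamma-UAS-bla, 3000/well. Pre-incubation 6-6.5 h, 37 C. Compound titration with rosiglitazone 50 nM final, 16 h. CCF4 dye, 2 h RT, dual-emission fluorescence.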

[11] = molecular target: Vitamin D3 receptor (Homo sapiens) (UniProt P11473); test: qHTS assay for small molecule antagonists of vitamin D receptor signaling (AID 588541);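 note: receptor activated by calcitriol during compound treatment; series mostly up to about 77 µM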
Vitamin D3 receptor (Homo sapiens), sequence (P11473 whole entry, looked up): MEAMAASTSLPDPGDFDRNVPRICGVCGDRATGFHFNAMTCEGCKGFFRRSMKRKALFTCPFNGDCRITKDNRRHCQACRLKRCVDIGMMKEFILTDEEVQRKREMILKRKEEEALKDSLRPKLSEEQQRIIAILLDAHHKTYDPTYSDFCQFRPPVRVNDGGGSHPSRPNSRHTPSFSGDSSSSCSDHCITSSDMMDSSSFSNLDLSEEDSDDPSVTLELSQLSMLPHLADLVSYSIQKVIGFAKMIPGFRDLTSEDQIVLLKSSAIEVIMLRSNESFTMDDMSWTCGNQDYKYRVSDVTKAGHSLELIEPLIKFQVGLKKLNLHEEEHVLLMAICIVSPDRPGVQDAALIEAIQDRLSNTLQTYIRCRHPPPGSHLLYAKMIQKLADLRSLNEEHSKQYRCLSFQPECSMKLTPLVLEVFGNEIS
Summary of the method: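 VDR-UAS-bla HEK293T cells (2000/well, 2% charcoal-stripped FBS) were treated with titrated compounds plus 1-alpha,25-dihydroxyvitamin D3 (50 nM or 3 nM final) for 16 h at 37 C. CCF4 beta-lactamase fluorescence was read; Hill fits gave IC50.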

[12] = molecular target: Vitamin D3 receptor (Homo sapiens) (UniProt P11473); test: qHTS assay for small molecule agonists of vitamin D receptor signaling (AID 588543)
Summary of the method: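 VDR-UAS-bla HEK293T cells, 2000/well, 2% charcoal-stripped FBS; compound titration 16 h at 37 C; CCF4 beta-lactamase ratio read. Normalized to 50 nM 1-alpha,25-dihydroxyvitamin D3 (100%) and DMSO; Hill fit gives EC50, efficacy.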

[13] = qHTS assay for small molecule agonists of retinoid X receptor alpha signaling (AID 588544); settings: HEK293T RXRa-UAS-bla, beta-lactamase reporter, 18 h; 530 nm emission
[14] = molecular target: Glucocorticoid receptor (Homo sapiens) (UniProt P04150); test: qHTS assay for small molecule agonists of glucocorticoid receptor signaling (AID 588532; active = well fitted curve in the direction sought with a large enough effect in the signal ratio, with a control signal flat; the % refers to the signal ratio); settings: HeLa MMTV-bla, beta-lactamase ratio, agonist, 18 h; stronger effect = higher value; percent of dexamethasone control, DMSO zero
Glucocorticoid receptor (Homo sapiens), sequence (P04150 whole entry, looked up): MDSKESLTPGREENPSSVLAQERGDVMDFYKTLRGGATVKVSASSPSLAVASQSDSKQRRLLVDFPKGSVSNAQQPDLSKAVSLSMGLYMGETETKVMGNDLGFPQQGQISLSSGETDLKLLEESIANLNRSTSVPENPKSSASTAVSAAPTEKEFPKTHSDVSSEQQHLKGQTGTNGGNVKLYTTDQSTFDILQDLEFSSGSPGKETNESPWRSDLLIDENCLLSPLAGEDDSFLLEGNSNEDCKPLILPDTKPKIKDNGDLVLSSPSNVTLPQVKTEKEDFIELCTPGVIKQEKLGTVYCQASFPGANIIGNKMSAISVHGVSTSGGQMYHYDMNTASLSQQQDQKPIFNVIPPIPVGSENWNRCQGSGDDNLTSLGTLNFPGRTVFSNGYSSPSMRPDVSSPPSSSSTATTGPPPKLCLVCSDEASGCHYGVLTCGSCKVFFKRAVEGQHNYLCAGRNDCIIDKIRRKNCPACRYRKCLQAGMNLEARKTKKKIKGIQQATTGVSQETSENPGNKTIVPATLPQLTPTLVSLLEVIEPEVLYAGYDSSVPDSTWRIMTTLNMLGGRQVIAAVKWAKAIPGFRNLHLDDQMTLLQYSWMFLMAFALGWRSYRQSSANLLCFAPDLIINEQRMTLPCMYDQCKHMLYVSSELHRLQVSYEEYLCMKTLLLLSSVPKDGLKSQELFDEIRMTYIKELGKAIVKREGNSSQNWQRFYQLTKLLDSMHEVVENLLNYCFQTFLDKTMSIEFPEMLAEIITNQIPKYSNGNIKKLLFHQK
Summary of the method: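 Stimulation of a glucocorticoid response element-driven beta-lactamase gene was measured in HeLa cells. Responses were scaled between DMSO basal and 0.1 uM dexamethasone, then fitted for half-maximal stimulation.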

[15] = molecular target: Glucocorticoid receptor (Homo sapiens) (UniProt P04150); test: qHTS assay for small molecule antagonists of glucocorticoid receptor signaling (AID 588533; active = well fitted inhibition curve with a large enough effect in the signal ratio, with a control signal flat, not every such curve was filed as active; the % refers to the signal ratio;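 note: cells stimulated with 2 nM dexamethasone as agonist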)
Summary of the method: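 Antagonist-mode qHTS: compound titrations added to GRE-bla HeLa cells, then dexamethasone 2 nM final; 18 h, 37 C. CCF4 FRET fluorescence normalized to dexamethasone and DMSO; IC50 from Hill fit.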

In the case of `O=c1ccn([C@@H]2O[C@H](CO)[C@@H](O)[C@H]2O)c(=O)[nH]1`, the outcome [1] is reported as “inactive”.
For `OCc1ccccc1O[C@@H]1O[C@H](CO)[C@@H](O)[C@H](O)[C@H]1O`, the Potency [2] was “inactive” and the outcome [1] was “inactive”.
For `CCOc1ccc2c(c1)C(C)=CC(C)(C)N2`, the activity change, negative = inhibition [2] was -8.83% [at 11.4 µM] (inactive), the outcome [3] was “inactive” and the activation [4] was 15.4% (inactive). For the same compound, the outcome [5] was “inactive”.
With `CC1=CCC(C(C)(C)O)CC1` (stereo unspecified) the Potency [2] was “inactive”, the outcome [3] was “inactive” and the activation [4] was 3.37% (inactive). For the same compound, the outcome [5] was “inactive”, the Potency [6] was “inactive” and the max response [7] was -21.9%. For the same compound, the outcome [8] was “inactive”, the outcome [9] was “inactive” and the outcome [10] was “inactive”. For the same compound, the outcome [11] was “inactive”, the outcome [12] was “inactive” and the max response [13] was -10.8%.
In the case of `O=S(=O)(O)O`, the Potency [2] is reported as “inactive”, the outcome [9] is reported as “inactive” and the outcome [10] is reported as “inactive”. The max response [13] was -13.7% and 0.0864%.
With `O=C(O)CCC(=O)C(=O)O` the Potency [2] was “inactive”, the outcome [3] was “inactive” and the activation [14] was -1.14% (inactive). For the same compound, the outcome [15] was “inactive”, the outcome [9] was “inactive” and the outcome [10] was “inactive”. The outcome [11] was “inactive”, the outcome [12] was “inactive” and the max response [13] was -2.92%.
In the case of `O=C(COc1ccc(Cl)cc1)OCCNC12CC3CC(CC(C3)C1)C2`, the Potency [2] is reported as “inactive”.
For `CCOC(C)=O`, the Potency [2] was “inactive”, the outcome [3] was “inactive” and the activation [14] was -2.25% (inactive). For the same compound, the outcome [15] was “inactive”, the max response [7] was -20.7% and the outcome [8] was “inactive”. For the same compound, the outcome [9] was “inactive”, the outcome [10] was “inactive” and the outcome [11] was “inactive”. For the same compound, the outcome [12] was “inactive” and the max response [13] was -19.8%.
In the case of `COC(=O)[C@H]1[C@H]2CC3c4[nH]c5ccccc5c4CCN3C[C@@H]2CC[C@@H]1O` (stereo partly specified), the outcome [1] is reported as “inactive”.
In the case of `CC1(C)C(C=C(Cl)Cl)C1C(=O)OCc1cccc(Oc2ccccc2)c1` (stereo unspecified), the Potency [2] is reported as “inactive”, the outcome [3] is reported as “inactive” and the activation [4] is reported as 4.68% (inactive) [middle of 4 runs]. For the same compound, the outcome [5] was “inactive”, the outcome [15] was “inactive” and the outcome [8] was “inactive”. The outcome [11] was “inactive”.
In the case of `COc1ccc2c3c1O[C@H]1C[C@@H](O)C=C[C@@]31CCN(C)C2`, the Potency [2] is reported as “inactive”.
In the case of `Cc1ccccc1`, the Potency [2] is reported as “inactive”, the activation [14] is reported as -1.45% (inactive) and 2.79% (inactive) and the outcome [15] is reported as “inactive”. The max response [7] was 1.03% and 40.9%, the outcome [8] was “inactive” and the outcome [9] was “inactive”. For the same compound, the outcome [10] was “inactive”, the outcome [11] was “inactive” and the outcome [12] was “inactive”. For the same compound, the max response [13] was -1.14% and 7.93%.
In the case of `COC(=O)C1=C(C)NC(C)=C(C(=O)OCCCN2CCC(c3ccccc3)(c3ccccc3)CC2)[C@H]1c1cccc([N+](=O)[O-])c1`, the outcome [1] is reported as “inactive”.
In the case of `O=C(O)CC/C=C\CC[C@H]1[C@@H](N2CCCCC2)[C@@H](O)C[C@@H]1OCc1ccc(-c2ccccc2)cc1`, the Potency [2] is reported as “inactive” and the outcome [1] is reported as “inactive”.
With `C=CCSSSCC=C` the Potency [2] was “inactive”.
In the case of `CCCCC/C=C\C/C=C\CCCCCCCC(=O)O`, the outcome [3] is reported as “inactive”, the Potency [6] is reported as “inactive” and the max response [7] is reported as 53% and -23.8%. For the same compound, the outcome [8] was “inactive”, the outcome [10] was “inactive” and the outcome [11] was “inactive”. The outcome [12] was “inactive” and the max response [13] was -2.55%.
For `Nc1ccn([C@H]2CS[C@@H](CO)O2)c(=O)n1`, the activation [14] was -2.07% (inactive), the outcome [15] was “inactive” and the max response [7] was -4.56%. For the same compound, the outcome [8] was “inactive”, the outcome [9] was “inactive” and the outcome [11] was “inactive”. For the same compound, the outcome [12] was “inactive” and the max response [13] was 1%.
With `CC(C)(C)C(=O)OCOC(=O)[C@@H]1N2C(=O)[C@@H](N=CN3CCCCCC3)[C@H]2SC1(C)C` the Potency [2] was “inactive”.
With `CCCCCCCC(=O)O` the Potency [2] was “inactive”, the outcome [3] was “inactive” and the outcome [15] was “inactive”. The outcome [9] was “inactive”, the outcome [11] was “inactive” and the outcome [12] was “inactive”. For the same compound, the max response [13] was 23.4% and -6.86%.
